{"source": "PubChem BioAssay (NCI)", "note": "Where “and” joins values, the source holds several entries; their conditions need not be identical. Equal values may be shown once. This is part of a sample that, as a whole, favours compounds with a hit. Of some 83,000 tested, about 20% had one in any assay.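 Activity criterion: percent growth below 10, measured after cells in 96-well plates were exposed to a single compound concentration for 48 hours.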 Calls of active or inactive are those of the source."}
{"tested_on": "HL-60(TB) leukemia", "experiment": "NCI-60 one-dose screen, 48 h (100 = growth as untreated, 0 = no growth, -100 = all killed)", "settings": "10 µM unless noted"}
{"smiles": "O=[N+]([O-])c1cc(/C=N/Nc2nc(N/N=C/c3ccc(Cl)c([N+](=O)[O-])c3)nc(N3CCCCC3)n2)ccc1Cl", "growth": "41.9% (inactive)"}
{"smiles": "CC(=O)NC(C)(C)C(=O)N[C@@H](C)C(=O)NC(C)(C)C(=O)N[C@@H](C)C(=O)NC(C)(C)C(=O)N[C@@H](C)C(=O)N[C@@H](CCC(N)=O)C(=O)NC(C)(C)C(=O)N[C@H](C(=O)NC(C)(C)C(=O)NCC(=O)N[C@@H](CC(C)C)C(=O)NC(C)(C)C(=O)N1CCC[C@H]1C(=O)N[C@H](C(=O)NC(C)(C)C(=O)NC(C)(C)C(=O)N[C@@H](CCC(N)=O)C(=O)N[C@@H](CCC(N)=O)C(=O)N[C@H](CO)CC1CCCCC1)C(C)C)C(C)C", "growth": "10.3% [5 µM] (inactive)"}
{"smiles": "C#C[C@]1(O)CC[C@H]2[C@@H]3CC=C4c5sc(Nc6ccc(Cl)cn6)nc5CC[C@]4(C)[C@H]3CC[C@@]21C", "growth": "6.4% (active)"}
{"smiles": "COc1ccc(-c2oc3cc(O)cc(O)c3c(=O)c2OC)cc1O", "growth": "-6.5% (active)"}
{"smiles": "Cc1csc(/N=C(N)/N=C(\\N)c2cccc(C#N)c2)n1", "growth": "70.8% (inactive)"}
{"smiles": "COc1cc(-c2nc(-c3ccccc3)[nH]c2-c2ccnc(NCCCNS(=O)(=O)c3ccc(C(F)(F)F)cc3)n2)ccc1Cl", "growth": "13.9% (inactive) and 37.8% (inactive)"}
{"smiles": "COc1ccc(/C=N\\NC(=O)c2ccc3nc(-c4ccc(Br)cc4)[nH]c3c2)cc1", "growth": "84.4% (inactive)"}
{"smiles": "CC1=N[C@@H]2CN(C(=O)OC(C)(C)C)C[C@@H]2n2c1cc1ccccc1c2=O", "growth": "99.9% (inactive)"}
{"smiles": "Cn1cc(-c2cc(N)n3nc(-c4cn(C)c5ccc(Cl)cc45)cc3n2)c2cc(Cl)ccc21", "growth": "31.5% (inactive)"}
{"smiles": "COc1ccccc1N1CCN(C2=C(Cl)C(=O)c3ncccc3C2=O)CC1", "growth": "12.5% (inactive)"}
{"smiles": "CC1(C)[C@@H](O)CC[C@]2(C)[C@H]3CC[C@@H]4[C@H]5[C@H](C(=O)/C=C\\c6ccc([N+](=O)[O-])cc6)CC[C@]5(O)CC[C@@]4(C)[C@]3(C)CC[C@@H]12", "growth": "27.9% (inactive)"}
{"smiles": "O=C(CSc1ccc(-c2nc3ccccc3[nH]2)cn1)N1CCN(c2ccccc2F)CC1", "growth": "64.6% (inactive)"}
{"smiles": "CC(C)=CCC[C@](C)(O)[C@H]1CC[C@]2(C)[C@@H]1CC[C@@H]1[C@@]3(C)CC[C@H](N)C(C)(C)[C@@H]3CC[C@]12C", "growth": "-24.1% (active)"}
{"smiles": "CC1(C)C=Cc2cc(/C(N)=N/C(N)=N/c3nc4ccccc4s3)ccc2O1", "growth": "72.9% (inactive)"}
{"smiles": "CN1CCN(c2ccc(Nc3nc(NCCNS(=O)(=O)c4ccc5ccccc5c4)c4sccc4n3)cc2)CC1", "growth": "-29.5% (active)"}
{"smiles": "COc1ccc(CN2C(=O)/C(=C/c3nc(CO)cs3)SC2=S)cc1", "growth": "58.9% (inactive)"}
{"smiles": "Cn1cc(-c2cc(N)n3nc(-c4cn(C)c5ccc(F)cc45)cc3n2)c2cc(F)ccc21", "growth": "-32.4% (active)"}
{"smiles": "CC1=C(C)C(=O)C(Nc2ccc(C)c(C)c2)=C(Br)C1=O", "growth": "-37.7% (active)"}
{"smiles": "CC(=O)N1N=C(c2cccc(-n3cccc3)c2)CC1c1cccc(F)c1", "note": "(centres undefined)", "growth": "108% (inactive)"}
{"smiles": "CCN1CCN(c2cc(C(=O)Nc3nc4ccc(Oc5ccnc(C(=O)NC)c5)cc4s3)cc(C(F)(F)F)c2)CC1", "growth": "18.7% (inactive)"}
{"smiles": "CS(=O)(=O)c1ccc2c(c1)c1c(n2Cc2ccc(Cl)cc2)CCCC1", "growth": "70.5% (inactive)"}
{"smiles": "Brc1cccc(-c2cc(-c3ccc4c(c3)OC=CO4)[nH]n2)c1", "growth": "14.7% (inactive)"}
{"smiles": "COc1cccc(/C=C(/C)c2ccc3cccc(OC)c3[o+]2)c1O", "growth": "99.7% (inactive)"}
{"smiles": "CN1CCN(c2ccc(/C=N/n3cnc4oc(-c5ccccc5)cc4c3=N)cc2)CC1", "growth": "121% (inactive)"}
{"smiles": "C=C(C)[C@@H]1CC[C@]2(COP(=O)(OCC)OCC)CC[C@]3(C)[C@H](CC[C@@H]4[C@@]5(C)CC[C@H](OP(=O)(OCC)OCC)C(C)(C)[C@@H]5CC[C@]43C)[C@@H]12", "growth": "16.2% (inactive)"}
{"smiles": "O=C1[C@H]2Cc3c([nH]c4ccccc34)[C@@H](c3ccc(Br)cc3)N2C(=O)CN1C1CCN(Cc2ccccc2)CC1", "growth": "-28.4% (active)"}
{"smiles": "CS(=O)(=O)c1ccc(-n2cc(/C=C/C(=O)c3ccc(NC(=O)CO[N+](=O)[O-])cc3)c(-c3ccc(Cl)cc3)n2)cc1", "growth": "109% (inactive)"}
{"smiles": "O=C1CC(=O)N2CSCN(C(c3ccccc3)c3nc4ncncc4[nH]3)C2=N1", "note": "(centres undefined)", "growth": "118% (inactive)"}
{"smiles": "CCOC(=O)c1ccccc1NC1=C(Cl)C(=O)c2nc(C)ccc2C1=O", "growth": "70.9% (inactive)"}
